# Screening results (PubChem)
# This is one part of a sample in which hits are shown more often than they occur.
# IDE exosite inh: exo-site inhibitors of human insulin-degrading enzyme | purified IDE, FL-6b probe fluorescence polarization; active compounds read low | 6.3% of 17,000 active | AID 1259349 | z-score at 20 µM | P14735;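 active means z-score of -3 or lower, meaning strong loss of probe binding signal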;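 further: His-tagged human IDE residues 42-1019 made in E. coli with 30 nM FL-6b probe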
# Numbers without * were called inactive; ! = a repeat was not active.
SMILES,IDE exosite inh
Cc1cccc(-c2ccc([C@@H]3[C@H]4CN(C(=O)c5ccncc5)CCCCN4[C@H]3CO)cc2)c1,-17*
Cc1cccc(S(=O)(=O)N2CCCCN3[C@H](C2)[C@@H](c2ccc(C#CC(C)C)cc2)[C@@H]3CO)c1,2.11
COc1ccccc1C#Cc1ccc([C@@H]2[C@@H](CO)N3CCCCN(C(=O)C4CCC4)C[C@H]23)cc1,-8.25*
Cc1ccccc1-c1ccc(C2[C@H]3CNC[C@@H]2N3S(=O)(=O)c2ccc(F)cc2)cc1 (stereo not given in full),0.507
N#Cc1ccc(-c2ccc([C@H]3[C@@H](CO)N4C(=O)CN(C(=O)C5CCCCC5)C[C@@H]34)cc2)cc1,3.98
CN(C)C(=O)c1cccc(-c2ccc([C@H]3[C@H](CO)N4C(=O)CN(C(=O)C5CCC5)C[C@@H]34)cc2)c1,0.831
Fc1ccc(CN2[C@@H]3CNC[C@H]2C3c2ccc(-c3ccncc3)cc2)cc1 (stereo not given in full),2.23
CCNC[C@@H]1[C@@H](c2ccc(C#Cc3ccccn3)cc2)[C@@H](CO)N1C(=O)C1CC1,2
CCc1nc(N2[C@H](C#N)[C@@H](c3ccccc3-c3ccccc3F)[C@@H]2CO)sc1C,0.235
CCC(=O)N1CC(=O)N2[C@H](C1)[C@H](c1ccc(C#CC(C)C)cc1)[C@@H]2CO,1.63
O=C(Nc1ccccc1F)N1CC(=O)N2[C@H](C1)[C@H](c1ccc(C#CC3CC3)cc1)[C@@H]2CO,-0.159
O=C(CN1CCOCC1)N1CCCCN2[C@H](CO)[C@H](c3ccc(-c4ccccc4F)cc3)[C@H]2C1,-0.747
OC[C@H]1[C@@H](c2ccc(C#CC3(O)CCCC3)cc2)[C@H]2CN(Cc3cccnc3)CCCCN21,0.433
OC[C@H]1[C@@H](c2ccc(-c3ccccc3)cc2)[C@@H]2CN(Cc3cncnc3)CCCCN12,-1.1
N#C[C@@H]1[C@@H](c2ccc(C#Cc3ccccc3F)cc2)[C@H](CO)N1C(=O)c1cccnc1,-2.45
O=C(C1CC1)N1CCCCN2[C@H](C1)[C@H](c1ccc(C#CC3CCCC3)cc1)[C@@H]2CO,2.84
COc1cccc(C#Cc2ccc([C@H]3[C@H](CO)N4C(=O)CN(C(=O)C5CC5)C[C@@H]34)cc2)c1,-4.6*
CS(=O)(=O)Nc1ccc2c(c1)[C@H]1C[C@H](CC(=O)NCCc3ccccc3)O[C@@H](CO)[C@H]1O2,-2.02
N#C[C@H]1[C@@H](c2ccc(C#Cc3ccccc3F)cc2)[C@@H](CO)N1C(=O)C1CCOCC1,-3.66*
CCc1nc(N2[C@H](C#N)[C@@H](c3ccccc3-c3ccccc3C)[C@H]2CO)sc1C,-0.193
O=C(CCN1CCCCC1)NCC[C@H]1CC[C@@H](NS(=O)(=O)c2cccc(Cl)c2)[C@H](CO)O1,-0.58
C[C@H](CO)N1C[C@H](C)[C@H](CN(C)C(=O)[C@@H](Cc2ccccc2)N(C)C)OCc2ccccc2-c2ccccc2C1=O,0.727
OC[C@H]1[C@@H](c2ccc(-c3ccc(F)cc3)cc2)[C@@H]2CN(Cc3cccnc3)CCCCN12,-1.72
COc1cccc(-c2ccccc2[C@@H]2[C@@H](C#N)N(C(=O)Cc3ccccc3)[C@H]2CO)c1,-1.11
C[C@@H]1CN([C@@H](C)CO)C(=O)c2cc(C#Cc3ccccc3)cnc2O[C@@H]1CN(C)C(=O)c1ccccc1,-4.04*
SMILES,IDE exosite inh
O=C(C1CCCC1)N1CC(=O)N2[C@H](CO)[C@@H](c3ccc(Br)cc3)[C@@H]2C1,-2.38
N#C[C@@H]1[C@@H](c2ccc(C#Cc3cccnc3)cc2)[C@@H](CO)N1C(=O)NC1CCCCC1,-0.51
COc1ccccc1-c1ccc([C@H]2[C@@H](C#N)N(C(=O)C3CC3)[C@@H]2CO)cc1,-3.17*
COc1ccc(-c2ccc([C@@H]3[C@H](C#N)N(C(=O)NC(C)C)[C@H]3CO)cc2)cc1,0.0838
COc1ccc(-c2ccc([C@H]3[C@H](C#N)N(C(=O)c4cccc(F)c4)[C@H]3CO)cc2)cc1,2.59
Cc1ccccc1-c1ccc([C@@H]2[C@@H](CO)N3C(=O)CN(C(=O)c4cccnc4)C[C@@H]23)cc1,-13.3*
COc1ccccc1CNC(=O)C[C@H]1C[C@@H]2c3cc(NC(=O)C4CCC4)ccc3O[C@@H]2[C@H](CO)O1,-0.422
O=C(c1cnccn1)N1CC(=O)N2[C@H](CO)[C@@H](c3ccc(/C=C/c4ccccc4)cc3)[C@H]2C1,-6.5*
O=C(NC[C@@H]1[C@@H](c2ccccc2)[C@@H](CO)N1CC1CCCC1)c1ccccc1,3.56
COc1ccc(S(=O)(=O)Nc2ccc3c(c2)CC(=O)N([C@@H](C)CO)C[C@H](C)[C@H](CN(C)C(=O)Nc2c(C)noc2C)O3)cc1,2.62
COc1ccc(CN2CC3(CCN(C(=O)Cc4ccncc4)CC3)c3c([nH]c4cc(OC)ccc34)[C@@H]2CO)cc1,-3.12*
COc1ccccc1C#Cc1ccc([C@@H]2[C@@H](C#N)N(C(=O)C3CCC3)[C@H]2CO)cc1,-4.83*
O=C(Cc1cccnc1)N1CC(=O)N2[C@H](CO)[C@H](c3ccc(C4=CCCC4)cc3)[C@@H]2C1,0.892
O=C(Cc1ccccc1)N1CC(=O)N2[C@H](CO)[C@@H](c3ccc(-c4ccccc4)cc3)[C@@H]2C1,-2.73
Cc1ccccc1-c1ccc([C@H]2[C@@H](CO)N3C(=O)CN(C(=O)Cc4ccccn4)C[C@@H]23)cc1,-17.3*
OC[C@@H]1[C@@H](c2ccc(C#Cc3ccccc3)cc2)[C@H]2CN(CC3CCOCC3)CCCCN12,1.5
O=C(C1CC1)N1CC(=O)N2[C@@H](CO)[C@@H](c3ccc(-c4ccccc4F)cc3)[C@@H]2C1,-8.4*
O=C(C[C@@H]1CC[C@H]2[C@@H](COC[C@@H](O)CN2C(=O)c2cccnc2)O1)NCC1CC1,0.645
Cc1cccc(S(=O)(=O)N2C[C@@H]3[C@H](c4ccccc42)[C@H](CO)N3Cc2ccc3c(c2)OCO3)c1,0.732
COc1ccc2c3c(n(C)c2c1)[C@@H](CO)N(C(=O)C1CCOCC1)CC31CN(C(=O)Nc2cccc(F)c2)C1,0.158
O=C(c1cnccn1)N1CC(=O)N2[C@H](CO)[C@H](c3ccc(-c4ccc(F)cc4)cc3)[C@H]2C1,4
C/C=C/c1ccc([C@H]2[C@@H](CO)N(c3nc(-c4ccccc4)cs3)[C@H]2C#N)cc1,0.983
CN(C)CC#Cc1ccc([C@H]2[C@H]3CN(C(=O)C4CCC4)CCCCN3[C@H]2CO)cc1,2.25
Cc1ccc(-c2ccc([C@@H]3[C@@H](CO)N4CCCCN(Cc5cncnc5)C[C@@H]34)cc2)cc1,-0.541
O=C(NC1CCCC1)N1CCCCN2[C@H](C1)[C@@H](c1ccc(/C=C/c3ccccc3)cc1)[C@@H]2CO,-9.59*
SMILES,IDE exosite inh
C[C@@H]1CCCCO[C@H](CN(C)S(=O)(=O)c2cn(C)cn2)[C@@H](C)CN([C@@H](C)CO)C(=O)c2cc(NC(=O)Nc3cccc4ccccc34)ccc2O1,-0.625
COc1cc(CN2CC3(CCN(C(=O)c4cccnc4)CC3)c3c([nH]c4cc(OC)ccc34)[C@@H]2CO)cc(OC)c1,-4.14*
O=C(NC1CCCC1)N1CC(=O)N2[C@H](CO)[C@@H](c3ccc(-c4ccncc4)cc3)[C@H]2C1,1.11
Cc1ccc(-c2ccc([C@H]3[C@@H](CO)N4CCCCN(C(=O)c5ccncc5)C[C@@H]34)cc2)cc1,0.15
COc1cccc(C#Cc2ccc([C@@H]3[C@@H](CO)N4C(=O)CN(C(=O)C5CC5)C[C@@H]34)cc2)c1,-1.04
C/C=C/c1ccc([C@@H]2[C@@H](CO)N(C(=O)C3CCC3)[C@H]2CN(CC)C(=O)CC)cc1,0.677
OC[C@@H]1[C@@H](c2ccc(/C=C/c3ccccc3)cc2)[C@H]2CN(Cc3cccnc3)CCCCN12,-5.22*
N#C[C@@H]1[C@@H](c2ccc(C#Cc3ccccc3F)cc2)[C@H](CO)N1C(=O)C1CCC1,1.05
